# For some assays here: Entries with a potency or affinity are not part of this list.
# Assays:
# Design in all cases: scale not given: direction of the effect not stated beside the values
# [1] = molecular target: Protein translocase subunit SecA (Escherichia coli (strain K12)) (UniProt P10408); experiment: Assay to Identify E. coli SecA ATPase Inhibitors; type: functional; settings: 30 µM
# [2] = molecular target: T1, Ubiquitin-activating enzyme e1, putative (Leishmania donovani (strain BPK282A1)) (UniProt E9BSI1); experiment: Leishmania donovani Ubiquitin Activating Enzyme (LdE1); type: functional; settings: 30 µM
# T1 sequence (whole entry): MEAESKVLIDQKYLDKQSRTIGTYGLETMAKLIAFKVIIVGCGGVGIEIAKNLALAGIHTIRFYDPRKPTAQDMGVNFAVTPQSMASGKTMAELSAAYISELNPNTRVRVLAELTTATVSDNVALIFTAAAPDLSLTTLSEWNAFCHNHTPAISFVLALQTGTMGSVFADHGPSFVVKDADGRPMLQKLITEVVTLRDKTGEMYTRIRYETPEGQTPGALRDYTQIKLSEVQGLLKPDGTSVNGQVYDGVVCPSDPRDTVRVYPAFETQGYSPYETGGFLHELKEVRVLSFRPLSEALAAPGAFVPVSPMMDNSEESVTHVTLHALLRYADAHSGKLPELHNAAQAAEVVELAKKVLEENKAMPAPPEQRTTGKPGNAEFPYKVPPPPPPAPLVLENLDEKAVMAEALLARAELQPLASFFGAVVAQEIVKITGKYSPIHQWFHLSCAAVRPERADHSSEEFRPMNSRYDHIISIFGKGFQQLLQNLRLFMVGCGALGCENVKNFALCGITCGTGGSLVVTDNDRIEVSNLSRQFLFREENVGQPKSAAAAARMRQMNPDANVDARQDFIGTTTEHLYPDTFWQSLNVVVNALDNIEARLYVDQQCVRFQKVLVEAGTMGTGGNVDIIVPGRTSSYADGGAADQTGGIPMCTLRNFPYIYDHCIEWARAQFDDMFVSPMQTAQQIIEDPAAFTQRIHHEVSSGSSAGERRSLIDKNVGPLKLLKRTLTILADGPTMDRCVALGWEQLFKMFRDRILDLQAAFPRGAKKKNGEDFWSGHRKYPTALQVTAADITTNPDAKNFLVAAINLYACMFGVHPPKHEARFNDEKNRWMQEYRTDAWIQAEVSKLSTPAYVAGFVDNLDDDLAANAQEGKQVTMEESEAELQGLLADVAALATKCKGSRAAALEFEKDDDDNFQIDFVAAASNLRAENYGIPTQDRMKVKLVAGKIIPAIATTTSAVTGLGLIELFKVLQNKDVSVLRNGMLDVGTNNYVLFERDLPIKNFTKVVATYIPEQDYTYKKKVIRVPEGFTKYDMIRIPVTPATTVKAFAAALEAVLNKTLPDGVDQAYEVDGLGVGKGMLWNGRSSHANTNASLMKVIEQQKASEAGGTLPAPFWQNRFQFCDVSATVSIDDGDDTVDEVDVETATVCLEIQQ
# [3] = molecular target: AMP-activated protein kinase, AMPK (Homo sapiens) (UniProt P54646+O43741+P54619+Q9UGJ0+Q9Y478+Q13131+Q9UGI9); experiment: AMP-dependent Kinase enzyme assay. An in vitro enzyme assay that detects ADP turnover that is directly proportional to AMPK activity. This uses naive AMPK that is activated during the assay with MK-8722; type: functional; settings: 30 µM
# [4] = molecular target: Sialic acid-binding Ig-like lectin 9 (Homo sapiens) (UniProt Q9Y336); experiment: Hs-Siglec9 ALPHAscreen SOP 20170721; settings: 10 µM
# Sialic acid-binding Ig-like lectin 9 (Homo sapiens), sequence (Q9Y336 whole entry): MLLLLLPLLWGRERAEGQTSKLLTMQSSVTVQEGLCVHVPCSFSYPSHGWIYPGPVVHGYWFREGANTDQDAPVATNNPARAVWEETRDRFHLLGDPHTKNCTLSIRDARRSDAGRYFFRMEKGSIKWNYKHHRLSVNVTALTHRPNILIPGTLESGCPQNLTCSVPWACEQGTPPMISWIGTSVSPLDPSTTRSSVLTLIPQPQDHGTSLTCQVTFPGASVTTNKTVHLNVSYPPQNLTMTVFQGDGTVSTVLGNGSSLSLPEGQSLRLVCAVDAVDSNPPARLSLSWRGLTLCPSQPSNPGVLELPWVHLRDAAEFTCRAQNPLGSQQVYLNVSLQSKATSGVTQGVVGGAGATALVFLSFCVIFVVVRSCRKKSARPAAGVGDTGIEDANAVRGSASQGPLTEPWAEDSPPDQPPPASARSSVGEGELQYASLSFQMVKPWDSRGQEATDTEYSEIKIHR
# Trypanosoma cruzi = experiment: Trypanosoma cruzi phosphomannomutase and mannose-1-phosphate guanylyltransferase assay; type: functional; settings: 10 µM
# [5] = molecular target: T2, Arginase-2, mitochondrial (Homo sapiens) (UniProt P78540); experiment: in vitro enzyme assay to detect the production of urea directly proportional to the activity of Arginase II; type: functional; settings: 33.3 µM; also: in the data most compounds retested in dose-response had high values
# T2 sequence (whole entry): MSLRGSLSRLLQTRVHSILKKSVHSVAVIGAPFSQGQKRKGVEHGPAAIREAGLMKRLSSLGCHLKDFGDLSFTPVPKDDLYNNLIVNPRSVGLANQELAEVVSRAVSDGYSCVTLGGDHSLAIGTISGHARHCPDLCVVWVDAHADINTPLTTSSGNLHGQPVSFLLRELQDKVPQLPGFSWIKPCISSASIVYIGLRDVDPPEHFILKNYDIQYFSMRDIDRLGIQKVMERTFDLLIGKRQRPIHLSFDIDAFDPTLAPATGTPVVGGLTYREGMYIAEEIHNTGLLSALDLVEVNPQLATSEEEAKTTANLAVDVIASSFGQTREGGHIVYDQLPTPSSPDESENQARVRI
# [6] = molecular target: T3, Proteasome subunit beta (Trypanosoma cruzi) (UniProt O96673); experiment: Trypanosoma cruzi proteasome chymotrypsin-like activity (TcProtChymo) assay.; also: in the data most compounds retested in dose-response had high values; type: functional; settings: 9.37 µM
# T3 sequence (whole entry): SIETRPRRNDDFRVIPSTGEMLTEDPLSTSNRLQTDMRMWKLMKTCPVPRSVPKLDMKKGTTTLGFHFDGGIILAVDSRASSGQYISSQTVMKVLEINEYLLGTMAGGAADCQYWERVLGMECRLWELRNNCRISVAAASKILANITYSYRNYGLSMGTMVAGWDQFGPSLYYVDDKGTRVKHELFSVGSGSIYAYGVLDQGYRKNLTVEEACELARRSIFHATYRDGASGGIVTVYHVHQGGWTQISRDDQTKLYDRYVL
# Homo sapiens = species: Homo sapiens; experiment: To identify inhibition of the IFN signalling (Jak-Stat) pathway via expression of an eGFP reporter gene under the control of an IFN-stimulated response element (ISRE) containing MxA promoter.; type: functional; settings: 30 µM
# [7] = molecular target: T4, Tyrosyl-tRNA synthetase, putative (Trypanosoma cruzi (strain CL Brener)) (UniProt Q4DSP6); experiment: Trypanosoma cruzi tyrosyl tRNA synthetase (TcYRS) _High Tyrosine SOP; type: functional; settings: 30 µM; also: in the data most compounds retested in dose-response had high values
# T4 sequence (whole entry): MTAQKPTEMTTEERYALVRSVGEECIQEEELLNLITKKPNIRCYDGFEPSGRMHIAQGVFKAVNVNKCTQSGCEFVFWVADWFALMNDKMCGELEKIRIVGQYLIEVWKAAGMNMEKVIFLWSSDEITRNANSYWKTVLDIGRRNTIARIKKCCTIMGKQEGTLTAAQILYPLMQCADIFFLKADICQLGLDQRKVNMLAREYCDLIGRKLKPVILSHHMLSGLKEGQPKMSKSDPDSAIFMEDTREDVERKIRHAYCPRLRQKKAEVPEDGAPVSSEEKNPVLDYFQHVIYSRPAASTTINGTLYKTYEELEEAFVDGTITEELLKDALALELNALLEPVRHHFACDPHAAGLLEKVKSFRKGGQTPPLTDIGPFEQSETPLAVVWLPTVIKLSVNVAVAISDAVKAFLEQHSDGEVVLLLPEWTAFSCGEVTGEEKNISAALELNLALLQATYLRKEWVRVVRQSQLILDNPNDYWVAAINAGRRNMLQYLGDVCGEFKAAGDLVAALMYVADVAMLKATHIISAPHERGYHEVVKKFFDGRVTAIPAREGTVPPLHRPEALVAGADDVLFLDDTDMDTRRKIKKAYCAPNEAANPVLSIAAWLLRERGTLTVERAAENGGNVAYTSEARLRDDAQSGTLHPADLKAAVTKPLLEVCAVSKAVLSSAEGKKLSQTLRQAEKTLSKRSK
# [8] = molecular target: T4, Tyrosyl-tRNA synthetase, putative (Trypanosoma cruzi (strain CL Brener)); experiment: Trypanosoma cruzi tyrosyl tRNA synthetase (TcYRS) SOP; type: functional; settings: 30 µM
# [9] = molecular target: Chromo domain-containing protein 1 (Saccharomyces cerevisiae (strain ATCC 204508 / S288c) (Baker's yeast)) (UniProt P32657); experiment: ScCHD-1 Enzyme Inhibition Assay; type: functional; settings: 30 µM; also: in the data most compounds retested in dose-response had high values
# Chromo domain-containing protein 1 (Saccharomyces cerevisiae (strain ATCC 204508 / S288c) (Baker's yeast)), sequence (P32657 whole entry, the tested form may be a part): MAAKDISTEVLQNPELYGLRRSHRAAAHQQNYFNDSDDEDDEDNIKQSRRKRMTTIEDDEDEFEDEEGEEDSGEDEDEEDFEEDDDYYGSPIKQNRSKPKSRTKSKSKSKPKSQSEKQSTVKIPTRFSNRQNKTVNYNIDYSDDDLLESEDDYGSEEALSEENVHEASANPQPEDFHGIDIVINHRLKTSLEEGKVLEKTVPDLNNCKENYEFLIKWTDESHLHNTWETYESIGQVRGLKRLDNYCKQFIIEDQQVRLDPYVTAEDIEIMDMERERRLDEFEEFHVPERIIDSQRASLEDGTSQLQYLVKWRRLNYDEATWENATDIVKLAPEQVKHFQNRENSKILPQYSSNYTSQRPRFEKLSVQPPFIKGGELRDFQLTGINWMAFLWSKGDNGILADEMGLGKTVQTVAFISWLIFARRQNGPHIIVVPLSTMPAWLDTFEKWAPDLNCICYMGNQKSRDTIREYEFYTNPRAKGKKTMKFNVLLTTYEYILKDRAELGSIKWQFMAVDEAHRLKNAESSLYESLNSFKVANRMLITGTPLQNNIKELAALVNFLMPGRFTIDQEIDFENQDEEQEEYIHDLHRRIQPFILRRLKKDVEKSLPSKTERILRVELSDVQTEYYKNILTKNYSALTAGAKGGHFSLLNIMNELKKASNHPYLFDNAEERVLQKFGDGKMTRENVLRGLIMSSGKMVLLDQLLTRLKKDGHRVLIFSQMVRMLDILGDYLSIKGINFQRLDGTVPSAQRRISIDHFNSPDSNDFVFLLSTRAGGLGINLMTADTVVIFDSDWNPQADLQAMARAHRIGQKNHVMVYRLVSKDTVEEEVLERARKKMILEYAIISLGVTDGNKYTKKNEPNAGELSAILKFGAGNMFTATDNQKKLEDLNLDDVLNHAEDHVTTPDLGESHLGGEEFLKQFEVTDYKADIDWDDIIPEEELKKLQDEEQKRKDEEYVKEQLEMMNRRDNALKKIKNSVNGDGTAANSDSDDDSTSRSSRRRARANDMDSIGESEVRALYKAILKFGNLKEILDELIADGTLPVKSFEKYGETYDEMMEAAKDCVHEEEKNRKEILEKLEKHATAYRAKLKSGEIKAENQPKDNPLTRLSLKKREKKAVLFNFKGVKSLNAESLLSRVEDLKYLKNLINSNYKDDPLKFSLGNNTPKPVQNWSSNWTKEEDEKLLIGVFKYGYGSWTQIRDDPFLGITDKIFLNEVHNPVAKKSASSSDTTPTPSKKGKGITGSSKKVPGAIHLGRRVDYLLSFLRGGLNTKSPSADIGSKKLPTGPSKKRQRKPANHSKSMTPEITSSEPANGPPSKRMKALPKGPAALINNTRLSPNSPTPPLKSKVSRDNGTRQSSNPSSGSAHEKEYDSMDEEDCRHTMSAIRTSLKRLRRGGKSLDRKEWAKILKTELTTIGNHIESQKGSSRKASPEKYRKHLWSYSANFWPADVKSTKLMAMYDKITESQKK
# Protein translocase subunit SecA (Escherichia coli (strain K12)), sequence (P10408 whole entry): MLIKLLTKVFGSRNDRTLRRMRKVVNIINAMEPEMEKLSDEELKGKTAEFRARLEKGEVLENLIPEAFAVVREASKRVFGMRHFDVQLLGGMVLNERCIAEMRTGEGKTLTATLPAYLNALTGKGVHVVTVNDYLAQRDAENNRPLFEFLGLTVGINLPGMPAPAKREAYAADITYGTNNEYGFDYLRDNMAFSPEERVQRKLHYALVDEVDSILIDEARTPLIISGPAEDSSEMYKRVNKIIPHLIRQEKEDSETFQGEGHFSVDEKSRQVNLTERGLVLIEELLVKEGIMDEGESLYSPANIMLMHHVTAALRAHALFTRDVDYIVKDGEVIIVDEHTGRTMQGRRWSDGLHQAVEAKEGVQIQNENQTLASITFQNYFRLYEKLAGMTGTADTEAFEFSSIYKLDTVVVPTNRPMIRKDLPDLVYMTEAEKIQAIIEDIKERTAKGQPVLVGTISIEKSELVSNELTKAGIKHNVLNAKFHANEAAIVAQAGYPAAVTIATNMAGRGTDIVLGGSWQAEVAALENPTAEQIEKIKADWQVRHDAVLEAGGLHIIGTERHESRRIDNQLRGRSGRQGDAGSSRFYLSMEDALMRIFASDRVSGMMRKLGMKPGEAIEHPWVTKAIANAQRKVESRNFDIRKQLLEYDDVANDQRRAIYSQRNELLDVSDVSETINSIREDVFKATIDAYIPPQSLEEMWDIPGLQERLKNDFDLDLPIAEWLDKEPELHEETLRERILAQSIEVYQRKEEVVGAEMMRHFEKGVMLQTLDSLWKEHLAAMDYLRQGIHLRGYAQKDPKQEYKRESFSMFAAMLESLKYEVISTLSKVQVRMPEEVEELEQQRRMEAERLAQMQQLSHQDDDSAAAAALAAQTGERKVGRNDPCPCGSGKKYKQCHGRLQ
Compound,Percent Effect [1] [%],Percent Effect [2] [%],Percent Effect [3] [%],Percent Effect [4] [%],Percent Effect (Trypanosoma cruzi) [%],Percent Effect [5] [%],Percent Effect [6] [%],Percent Effect (Homo sapiens) [%],Percent Effect [7] [%],Percent Effect [8] [%],Percent Effect [9] [%]
Cc1cc(C)c(CNC(=O)N2CCCC2c2ccccc2)c(=O)[nH]1 (stereo unspecified),-1.29,-77.2,4.12,3.59,3.59,3.23,19.4,-0.586,3.12,17.7,-23.8
COCC(=O)N1CC[C@@H]2O[C@@H](COCc3csc(C)n3)CC[C@@H]21,-2.35,13.5,4.29,-14.3,-2.25,7.96,26.9,-1.3,8.65,12.8,-4.47
CC(O)CN1CCN(C(=O)c2cccc(CC#N)c2)CC1 (stereo unspecified),-0.303,23.4,-4.34,-2.88,0.749,3.92,12.7,27,6.8,2.44,-4.3
CN(C(=O)Cn1nc(-c2cccs2)ccc1=O)C1CCS(=O)(=O)C1 (stereo unspecified),-7.27,0,-37.7,-0.941,-7.3,1.18,14.9,19.4,-5.32,-10.4,-7.9
COc1ccc(CCN2CCc3c(nc(C4CC4)n3C)C2)cc1,-2.18,18.2,-12.2,-0.11,-3.18,0.356,9.12,18.2,6.8,2.44,-7.4
CCN(CC)CCNC(=O)c1cc(C(C)C)nc(N2CCCC2)n1,-0.4,20,1.03,-8.5,2.55,-24.1,12.8,20.4,0,12.8,80.8
CCOCC(O)CN1CCN(C(=O)c2cnc3n[nH]c(C)c3c2)CC1 (stereo unspecified),-4.29,10.5,1.79,1.55,5.7,1.44,8.54,10.1,7.39,16.1,-0.703
Cc1occc1C(=O)N1CCCC2(CCN(CCN3CCCC3)C2=O)C1 (stereo unspecified),-3.31,-2.6,-1.22,14.5,6.79,-12.4,7.82,-2.84,-11.8,-11.1,-0.372
Cc1ccc(CNC(=O)N2CCCCC2CCNS(C)(=O)=O)cc1 (stereo unspecified),-1.58,2.7,2.59,-1.08,-1.74,-15.2,12.6,23.6,2.65,2.44,-4.89
COc1cccc(OCc2cc(C(=O)NC[C@H]3CCCN3)n[nH]2)c1,-3.48,15.3,-5.03,30.2,3.4,15.4,7.19,-6.81,1.05,12.8,-5.02
Cc1cnn(CC2CCCN2Cc2ncc(-c3ccccc3)o2)c1 (stereo unspecified),-1.68,-5.41,-10.1,-3.94,-9.53,4.01,8.11,10.7,10.3,18.5,-6.8
CCc1n[nH]c(C2CN(C(=O)c3cc4c(s3)CCCC4)CCO2)n1 (stereo unspecified),-1.02,20.2,0.0672,-4.74,-6.33,-0.76,6.96,30.5,1.48,8.86,-5.65
CCCc1n[nH]c(C2CN(C(=O)c3cc(F)ccc3OC)CCO2)n1 (stereo unspecified),-5.9,7.89,-0.379,3.53,2.33,-2.52,3.3,-17.2,6.4,11.1,-4.7
CCCS(=O)(=O)N1C[C@H]2OC(=O)N(CCc3cccc(Cl)c3)[C@H]2C1,-5.06,2.67,-2.35,-2.36,-3.21,-2.08,5.93,16.4,-0.546,3.7,-2.16
CCn1cc2c(n1)CN(C(=O)c1ccncc1)CC2COCC1CC1 (stereo unspecified),1.97,13.3,-0.804,23.2,-1.74,-23.5,20.9,-8.6,3.12,20,-6.15
Cc1ccc(N2CCCC(NCc3ccncc3)C2)nn1 (stereo unspecified),-2.1,11.4,-4.43,-7.21,0.718,-3.23,26.8,-2.46,0,2.53,-31.9

# From ChEMBL document CHEMBL3988442, “University of Dundee, Small-Polar-MMV Screening Library” (2021)
